Only some compounds are listed: those with a hit (about 4% of all), similar ones and a draw of the others.
tim10-1 inh = inhibits growth of tim10-1 mutant yeast | inhibition, % at 20 µM | S. cerevisiae tim10-1 ts strain growth, BacTiter-Glo, 24 h | actives 2.2% (n = 330,000);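 active = inhibition of at least 40%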;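 note: mutant grown at 25 °C; 0% = DMSO wells with yeast and 100% = wells holding no yeast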
NALP1 inh = blocks the NALP1 inflammasome reconstituted in yeast; S. cerevisiae NALP1/ASC/caspase-1 growth, X-gal OD620, 72 h; inhibition, % at 10 µM; actives 0.61% (n = 280,000); AID 2071; in the data active = inhibition mostly above about 24%, no sharp cut-off; inactive = mostly below about 32%
tim23-1 inh = tim23-1 yeast growth inhibition; S. cerevisiae tim23-1 growth, BacTiter-Glo luminescence, 24 h; inhibition, % at 20 µM; actives 1.3% (n = 330,000); AID 463212;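 active = growth inhibition of the mutant yeast at or above 50%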;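 note: temperature-sensitive mutant grown at 25 °C; plate controls were DMSO-treated mutant yeast for no effect and medium wells lacking yeast for full effect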
NALP3 yeast inh = NALP3 inhibition in yeast. Yeast reconstituted NLRP3/ASC/caspase-1, beta-gal luminescence, 24 h. inhibition, % at 10 µM. actives 0.39% (n = 330,000). AID 2825;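 active = inhibition of 50% or more; inactive = inhibition below 50%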;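 note: plate controls were induced DMSO wells for no effect and uninduced yeast grown without galactose for full effect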
TIM10 inh = growth inhibitors of TIM10 yeast strain; S. cerevisiae TIM10 strain growth, BacTiter-Glo luminescence, 24 h; inhibition, % at 10 µM; actives 1.4% (n = 330,000); AID 463195;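 active = inhibition of 40% or more at the single tested concentration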;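 note: wild-type TIM10 isogenic control strain grown at permissive 25 °C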
* marks the source's active call; other numbers are inactive results; / = no result shown.

SMILES	tim10-1 inh	NALP1 inh	tim23-1 inh	NALP3 yeast inh	TIM10 inh
C=CCN(CC=C)S(=O)(=O)c1ccc(NC(=S)NC(=O)/C=C/c2ccccc2)cc1	1.2	27.4*	10.8	7.1	2.6
NC(=O)CC(NC(=O)c1cccc(Br)c1)c1ccc(NCC2CC2)c([N+](=O)[O-])c1 (centres undefined)	-6.2	15.0	12.8	15.0	-5.6
CC(CCc1ccccc1)NC(=O)CCNS(=O)(=O)c1ccccc1C(F)(F)F (centres undefined)	7.7	/	18.6	1.6	1.1
CC1CCN(S(=O)(=O)c2ccc(C(=O)N3CCCC3C(=O)O)cc2)CC1 (centres undefined)	13.9	/	11.6	10.9	0.9
O=C(Nc1cccnc1Cl)c1ccc(=O)oc1	4.2	9.7	16.2	7.2	4.8
CCNC(=S)N/N=C1\CCCCc2ccccc21	30.7	-1.4	46.4	6.1	16.7
COC(=O)c1cc(=O)n(Cc2ccc(OC)c(OC)c2)c(=Nc2ccc(F)cc2)s1	15.8	40.3*	16.3	28.8	1.4
CCCn1c(COc2ccc(C(=O)O)cc2)nc2ccccc21	-26.0	42.9*	-4.7	27.0	-5.0
O=C(CN1CCCC1)N1CCCc2c1c(=O)oc1ccc(OCc3ccccc3)cc21	20.6	28.8*	20.5	7.0	7.4
COc1ccc(C(=O)N(Cc2sccc2C)C2CCS(=O)(=O)C2)cc1 (centres undefined)	20.5	26.1*	15.4	4.9	5.4
Cc1nn(C)c(C)c1S(=O)(=O)N(CC(=O)NCCCN1CCC(C)CC1)c1ccc(C(C)C)cc1	5.5	-2.9	-5.1	5.4	5.9
COc1ccccc1NC(=O)Cn1cnc2sc(C)c(S(=O)(=O)N3CCCCC3)c2c1=O	13.4	21.7	4.4	-2.6	-0.7
O=C1NCCN/C1=C\C(=O)c1ccc(Cl)cc1	-4.5	39.3*	2.6	16.3	0.4
CCCc1[nH][nH]c(=O)c1C(c1ccccc1)C(C#N)C#N (centres undefined)	20.3	3.1	37.9	14.2	26.9
CC1CCN(C(=O)COC(=O)c2ccc(Br)o2)CC1	0.9	33.8*	12.9	25.3	3.7
NNC(=S)NCc1ccc2c(c1)OCO2	-18.9	104.7*	10.7	10.4	-57.0
CC(=O)OC(C(=O)NC1CCCCC1)c1ccc(Cl)c(Cl)c1 (centres undefined)	15.0	4.0	36.4	-4.1	14.7
Cc1cc(C)c2cc3c(N)c(C(=O)N4CCc5ccccc5C4)sc3nc2c1	27.8	26.6	27.8	5.8	23.6
CCOC(=O)c1cc2sc(C)cc2n1CC(=O)N1CCOCC1	17.4	36.4*	0.3	17.3	-12.0
COC(=O)[C@@]1(Cc2ccc(F)cc2)[C@H]2c3cc(C(=O)N4CCCC4)n(CCc4c[nH]c5ccc(OC)cc45)c3C[C@H]2CN1C(=O)c1ccccc1	2.0	25.4	23.4	13.0	13.2
Cc1cccc(C)c1C(OCCN(C)C)C1CCCCC1 (centres undefined)	32.2	50.9*	21.0	11.8	12.8
COc1cc(CNc2cccc(F)c2)cc(Br)c1O	3.3	31.8*	15.8	0.5	3.2
CC/C(=N\NS(C)(=O)=O)c1ccccc1	17.8	43.8*	-26.4	-5.1	9.6
CN1CCN(c2ccc(Cl)cc2NC(=O)C2COc3ccccc3O2)CC1 (centres undefined)	-107.0	31.5*	-113.0	20.2	-74.7
COc1cccc(-c2cc(C(=O)N3C(C)CCCC3C)no2)c1 (centres undefined)	28.5	42.8*	32.5	10.1	39.1
SMILES	tim10-1 inh	NALP1 inh	tim23-1 inh	NALP3 yeast inh	TIM10 inh
CNC(CC(=O)c1ccc([N+](=O)[O-])cc1)C(Cl)(Cl)Cl (centres undefined)	/	115.3*	/	/	/
O=S(=O)(c1ccc(Cl)s1)N1CCC(Cc2ccccc2)CC1	21.0	40.4*	17.1	8.8	22.8
COc1ccc(C(=O)C2CCCN(Cc3c(C)[nH]c4ccccc34)C2)c(OC)c1 (centres undefined)	12.6	33.3*	10.3	9.0	2.7
CCOC(=O)c1cccc(NS(=O)(=O)Cc2ccccc2)c1	6.1	44.1*	12.4	9.8	1.7
Cc1ccc(/C=N/NC(=O)c2cccs2)s1	-13.8	0.4	7.4	25.4	-0.6
CC(=O)Nc1ccc(OCc2cccc3ccccc23)cc1	30.2	29.1*	39.4	32.1	11.7
CSc1ccc(CNC(=O)Cc2ccc(NC(=O)C3=C(C)OCCS3)cc2)cc1	0.3	2.2	0.1	10.3	-21.2
CCOc1ccc(N/C(N)=N/c2nc(CSc3nnc(C)s3)cc(=O)[nH]2)cc1	-9.7	38.6*	-0.6	6.8	-4.0
COc1ccccc1CN1C[C@@H]2C[C@@H](C3=Cc4cc(Cl)ccc4OC3)N3CCC[C@@]23C1=O	39.6	25.8*	44.4	22.6	24.3
O=C(NCCC1=CCCCC1)c1ccc2c(c1)N(Cc1ccccc1)C(=O)CS2	30.1	38.2*	28.9	11.0	21.5
CC1CCC2(CC1)NC(=O)N(CC(=O)Nc1sc3c(c1C(N)=O)CCC3)C2=O (centres undefined)	-0.6	11.0	-2.1	-1.5	-1.5
FC(F)(F)c1ccccc1NC(=S)NC1CCN(Cc2ccccc2)CC1	-47.2	3.8	10.5	17.3	-8.1
O=C1C(=O)N(CCCN2CCOCC2)C(c2ccc(Cl)cc2)/C1=C(\O)c1ccc2c(c1)OCCO2 (centres undefined)	5.0	1.9	0.2	4.3	-10.8
CC(/C=C/c1ccco1)=N\NC(=O)CNc1ccc2ccccc2c1	16.1	19.6*	22.5	17.5	37.3
O=C(Oc1cc(-c2ccccc2)no1)c1cccc(C(F)(F)F)c1	8.4	43.1*	6.6	9.0	-4.9
COc1ccc(N2CCN(CCC(O)c3ccc4ccccc4c3)CC2)cc1 (centres undefined)	-27.4	39.6*	-21.9	28.5	-67.1
O=C(Nc1ccc(Cl)cc1)c1ccc2c(=O)n3c(nc2c1)CCCCC3	-6.2	-7.7	-14.1	28.1	-1.4
COc1cc2nc(N(CCN(C)C)C(=O)c3ccc4ccccc4c3)sc2cc1OC	5.3	10.1	21.5	8.1	10.4
CC1=NCCN1S(=O)(=O)c1c(C(C)C)cc(C(C)C)cc1C(C)C	35.0	28.0*	21.1	10.4	19.8
CCN(CC)C(=O)c1ccc(-c2nnc(OC)c3ccccc23)cc1	4.4	-10.5	17.0	7.7	20.3
O=C(NCc1ccccc1)c1ccc(OC2CSC2)cc1	5.1	34.6*	-10.1	21.8	-20.9
CCOc1ccc(/C=C/C(=O)c2c(O)cc(C)oc2=O)cc1	25.0	1.0	43.4	15.9	19.8
Cc1ccc2nc(N3CCN(C)CC3)c(C=O)c(=O)n2c1	5.9	11.0	1.9	11.4	-2.8
Cc1c(CCO)c(=O)[nH]n1S(=O)(=O)c1ccc([N+](=O)[O-])cc1	12.6	8.6	13.9	1.6	6.7
O=C(Cn1[nH]c(=O)c2ccccc2c1=O)N1CCN(S(=O)(=O)c2ccc(Cl)cc2)CC1	2.9	/	0.2	15.3	7.6
O=C(O)CN1C(=O)c2cccc3c(Br)ccc1c23	-12.8	-7.4	-12.3	6.7	-3.4
O=C1CC(N2CCN(c3ccc(Cl)cc3)CC2)C(=O)N1c1ccccc1 (centres undefined)	-11.7	7.8	10.7	19.7	-8.7
Cc1ccc(/C=C(\C#N)C(=O)NCCN2CCOCC2)cc1	0.9	20.8*	21.1	16.6	-0.6

Assay outcomes: PubChem BioAssay, Sanford-Burnham Center for Chemical Genomics
